Rows were chosen to be rich in hits. Some 1.1% of all compounds tested hit in one or more screens of this group.
MazF activator: activators of E. coli MazEF toxin-antitoxin RNase, primary screen, biochemical, fluorescence, uHTS; 0.32% of 350,000 active; Endoribonuclease toxin MazF (Escherichia coli (strain K12)), P0AE70; FAM/BHQ RNA-DNA oligo cleavage fluorescence, 5 h; AID 504720, 2011; activation, % at 20 µM; in the data active = activation above about 50%
PrPC TRFRET: inhibitors of human cell surface prion protein PrPC, primary screen, cell-based, TR-FRET; TR-FRET read-out; 0.43% of 370,000 active; Major prion protein (Homo sapiens), P04156; inhibition, % at 13.8 µM; in the data active = inhibition above about 24%
BJeLR lethal: MLPCN primary cell-based screen for lethality selective to Ras in HRASV12 cells; 0.17% of 300,000 active; inhibition, % (concentration not given with the values); BJeLR (HRASV12) viability, CellTiter-Glo ATP luminescence, 48 h; in the data active = inhibition above about 50%
PrP UTR inh: inhibition of PrP 5' UTR reporter expression | cell-based PrP 5' UTR mRNA reporter, plate reader | inhibition, % (no concentration beside the values) | 0.35% of 340,000 active | AID 488862, 2010; in the data active = inhibition above about 52%
PrPC TRFRET cf: confirmation of inhibitors of cell surface human prion protein, confirmation, cell-based, TR-FRET. 65% of 1,500 active. shares compounds with PrPC TRFRET. AID 743200, 2013. cell surface PrPC level. inhibition, % at 13.8 µM; in the data active = inhibition above about 25%
LD9 cytotox: cytotoxicity in LD9 cells, cytotoxicity control for cell surface PrPc inhibitor project, cell-based, luminescence, high throughput; luminescence viability; 29% of 1,500 active; shares compounds with PrPC TRFRET; AID 743201, 2013; inhibition, % at 13.8 µM; in the data active = inhibition above about 9.5%
Large screens that a line does not name were inactive (follow-up assays come after a bar, where shown); ! = not confirmed by another sample.

CCOC(=O)C1=C(c2ccccc2)NC(=O)NC1c1ccc(O)c(Cl)c1 (stereo not drawn)	PrPC TRFRET 36 | PrPC TRFRET cf 49 | LD9 cytotox 52
Cc1c(C(=O)NCc2cccnc2)sc2nc(-c3ccccc3)cn12	PrPC TRFRET 28.1 | PrPC TRFRET cf inactive | LD9 cytotox inactive
CN1C(=O)C(C)(C)c2cc(S(=O)(=O)N3CCCC(C(=O)Nc4ccc(Cl)cc4)C3)ccc21 (stereo not drawn)	PrPC TRFRET 81 | PrPC TRFRET cf 73 | LD9 cytotox inactive
COC(=O)C1=C(C)N(Cc2ccccc2C(F)(F)F)C(=NCc2cccc(C(F)(F)F)c2)NC1CCc1ccccc1 (stereo not drawn)	none (no result: MazF activator, BJeLR lethal, PrP UTR inh)
CCCCCc1c(CC)ncn1CCc1ccccc1OC	PrPC TRFRET 28.9 (no result: MazF activator, BJeLR lethal, PrP UTR inh) | PrPC TRFRET cf inactive | LD9 cytotox 22.1
C=CC#CC[N+]1(CC#Cc2ccccc2)CCOCC1	PrPC TRFRET 38 | PrPC TRFRET cf 44 | LD9 cytotox inactive
O=C(O)CSc1ccnc2cc(Cl)ccc12	PrPC TRFRET 47 | PrPC TRFRET cf 90 | LD9 cytotox inactive
Cc1cnc2cc(Cl)ccc2c1SCC(=O)O	none
COc1ccc(CCNc2ncnc3c2oc2ccccc23)cc1OC	PrPC TRFRET 27 | PrPC TRFRET cf 27 | LD9 cytotox 20
O=[N+]([O-])c1ccc(Nc2c3ccccc3nc3ccccc23)cc1	none
O=C(O)c1cc(-c2cccs2)nc2ccc(Br)cc12	PrPC TRFRET 40.3 (no result: MazF activator) | PrPC TRFRET cf 77.9 | LD9 cytotox inactive
c1cnc2c(c1)ccc1cccnc12	PrPC TRFRET 25.1, BJeLR lethal 56.1! | PrPC TRFRET cf 25.4 | LD9 cytotox 14.3!
Nc1ccc(S(=O)(=O)NCC(=O)OCCOc2ccccc2)cc1[N+](=O)[O-]	none
O=C(N/N=C/c1ccc(O)cc1O)/C(=C/c1ccccc1)CCO	PrPC TRFRET 30.3 | PrPC TRFRET cf 32.5 | LD9 cytotox 17.4
CN1C(=O)c2cc(NC(=O)C3CCCCC3)ccc2OC[C@H]2O[C@@H](CC(=O)NC3CCCC3)CC[C@H]21	none (no result: MazF activator, BJeLR lethal, PrP UTR inh)
Cc1cc2c(nc1C)CCCN2S(=O)(=O)c1cccs1	none (no result: MazF activator, BJeLR lethal, PrP UTR inh)
O=C(CCCCCN1C(=O)C2C3C=CC(C3)C2C1=O)Nc1cc(F)cc(F)c1 (stereo not drawn)	none (no result: MazF activator, BJeLR lethal, PrP UTR inh)
CN(N=Cc1ccc2c(c1)OCO2)C(=O)c1ccccc1N	none (no result: MazF activator, BJeLR lethal, PrP UTR inh)
C(#Cc1ccccc1)C[N+]1(CC#Cc2ccccc2)CCCC1	none
COc1cc(/C=N/NC(=O)/C(=C/c2ccccc2)CCO)ccc1O	none
CCc1cc2cccc(C)c2nc1SCC(=O)Nc1nonc1C	PrPC TRFRET 31 | PrPC TRFRET cf 35 | LD9 cytotox inactive
CC1CC(C)C(=NNC(N)=O)C(C(O)CC2CCC(=O)NC2=O)C1 (stereo not drawn)	PrPC TRFRET 84.0 (no result: BJeLR lethal) | PrPC TRFRET cf 43.3 | LD9 cytotox 15.2
CCC/C(=C1/c2ccccc2C(=O)N1c1ccccc1)c1c(C)noc1C	none (no result: MazF activator, BJeLR lethal, PrP UTR inh)
O=C(OCc1cn(Cc2ccccc2F)nn1)N1CCOCC1	none (no result: MazF activator, BJeLR lethal, PrP UTR inh)
O=C(CSc1nc2ccccc2c(=O)n1Cc1ccco1)NCc1ccccc1	none
Nc1[nH]c(C(=O)c2ccc(Br)cc2)c(-c2ccc(F)cc2)c1C(=O)NCCc1c[nH]c2ccccc12	none (no result: MazF activator, BJeLR lethal, PrP UTR inh)
Cc1ccc(Nc2nc(N)nc(CCl)n2)cc1	none
Cc1cc(C)n(-c2nc3ccccc3nc2NCCc2ccccc2)n1	none
COc1ccc2c(C)c(C(=O)O)oc2c1	PrPC TRFRET 28.5 | PrPC TRFRET cf 30.0 | LD9 cytotox inactive
Cc1cc(C)c2cc(CN(CCO)C(=O)NC3CCCCC3)c(=O)[nH]c2c1	none
Cc1ccc(-n2ccnc2SCC(=O)c2c(N)n(C3CC3)c(=O)[nH]c2=O)cc1C	none (no result: BJeLR lethal)
S=c1[nH]nc(-c2cccnc2)o1	none
COc1cc(NC(=O)C2CCCN(S(=O)(=O)c3ccc4c(c3)CCCN4C(C)=O)C2)cc(OC)c1 (stereo not drawn)	PrPC TRFRET 41.0 | PrPC TRFRET cf 28.2 | LD9 cytotox inactive
COc1cccc(NC(=S)NCc2ccc3c(c2)cc(C)n3C)c1	none
COc1cccc(OCc2nnc(SCc3cc(=O)[nH]c4ccccc34)o2)c1	none
COc1cc(N(C)C)ccc1C=c1c2ccccc2n2c1cc(-c1ccccc1)[n+]2C	PrPC TRFRET 30.8 (no result: BJeLR lethal) | PrPC TRFRET cf 47.7 | LD9 cytotox 68.3
N#CCC[C@@H]1CC[C@]2(CCCN(C(=O)C3CCCC3)C2)O1	none (no result: MazF activator, BJeLR lethal, PrP UTR inh)
COc1cc(OC)cc(C(=O)NCC2CCN(C(=O)C(=O)c3cccs3)CC2)c1	none (no result: MazF activator, BJeLR lethal, PrP UTR inh)
Cc1ccnc2c1ccc1cccnc12	PrPC TRFRET 35.1 (no result: BJeLR lethal) | PrPC TRFRET cf 37.8 | LD9 cytotox 34.9
Cc1occc1C(=O)N/N=C/c1ccc(OCc2ccccc2)cc1	none
Cc1cc(NC(=O)COc2ccc3ccccc3c2Br)no1	PrPC TRFRET 80.5 (no result: BJeLR lethal) | PrPC TRFRET cf 101.0 | LD9 cytotox inactive
Cc1cccn2c(=O)c3cc(S(=O)(=O)c4ccc(Br)cc4)c(=N)n(C4CCCCC4)c3nc12	none
COCc1cc(N2CCN(C(=O)OC(C)(C)C)C[C@H]2C)ccc1N1CC[C@@H](O)C1	none (no result: MazF activator, BJeLR lethal, PrP UTR inh)
CN1C(=O)C(C)(C)c2cc(S(=O)(=O)N3CCCC(C(=O)NCc4ccc(F)cc4)C3)ccc21 (stereo not drawn)	PrPC TRFRET 29 | PrPC TRFRET cf 40 | LD9 cytotox inactive
COC(=O)NNC(=O)COc1ccc2ccccc2c1Br	PrPC TRFRET 34.4 | PrPC TRFRET cf 49.1 | LD9 cytotox inactive
CC(=O)N1c2ccc(S(=O)(=O)N3CCCC(C(=O)Nc4ccc(F)cc4)C3)cc2CC1C (stereo not drawn)	PrPC TRFRET 34.8 | PrPC TRFRET cf 38.9 | LD9 cytotox 15.5
Cc1ccc(-n2c(-c3ccc(Br)cc3)c[n+]3c2CCc2ccc4cccnc4c2-3)cc1	PrPC TRFRET 24.5, BJeLR lethal 77.2 | PrPC TRFRET cf 31.3 | LD9 cytotox 46.0
CCOC(=O)c1c(NC(=O)COc2ncnc3ccccc23)sc(C(C)=O)c1C	PrPC TRFRET 28.8 | PrPC TRFRET cf 36.1 | LD9 cytotox inactive
CCOC(=O)c1ccccc1NC(=O)Cn1cnc2c(cnn2-c2ccccc2)c1=O	none
